sPLA2-III inh: Blocks human group III sPLA2 activity; QFRET BODIPY PC-A2 liposome hydrolysis, fluorescence; inhibition, % at 12.2 µM; AID 743126; 370,000 tested, 0.56% active; Q9NZ20;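 active means inhibition above mean plus 3 SD of compounds lying within the high and low control bounds, cut at about 19% in these data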;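 further: 0% = median of test compound wells and 100% = no enzyme DMSO wells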
FAS TE block: inhibitors of human fatty acid synthase thioesterase domain; recombinant FAS-TE, OMFH fluorogenic substrate, fluorescence endpoint; P49327; AID 602261; inhibition, % at 15 µM; 360,000 tested, 0.67% active;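 active means compounds whose normalised, plate-corrected inhibition of enzyme fluorescence in the single-dose primary screen is 50% or more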;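 further: 0% = DMSO with enzyme and 100% = substrate without enzyme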
NR3A LBD binder: modulators (binders) of human NR3A ligand-binding domain. 340,000 tested, 2.5% active. AID 1259313. NR3A LBD differential scanning fluorimetry, Tm shift; 0% = protein alone, 100% = glycine-bound protein. Tm shift relative to glycine control, % at 25 µM;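 active means melting temperature shift of at least 10% of the positive control shift, at one fixed dose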
ADAM10 inh: inhibits human ADAM10; O14672; recombinant ADAM10, EDANS/DABCYL FRET peptide cleavage, 3 h; inhibition, % at 7 µM; 370,000 tested, 0.62% active; AID 720582;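 active means inhibition above a per-campaign cutoff equal to the mean of compounds falling between control-based bounds plus 3 SD, cut at about 20% in these data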;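 further: 0% = DMSO wells while the 100% control is not disclosed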
ADAM17 inh: ADAM17 inhibition, QFRET primary screen. P78536. recombinant ADAM17, EDANS/DABCYL FRET peptide cleavage. inhibition, % at 6.95 µM. 370,000 tested, 0.83% active. AID 720648;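 active means inhibition above the mean of compounds lying between control limits plus 3 SD, set per campaign, cut at about 8.5% in these data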;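 further: 0% = DMSO-only wells as the low control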
Active calls of the source: *; i = inactive; · = no result shown. Most compounds without a hit are left out; they make up all but 4.3% or so of the library.

SMILES	sPLA2-III inh	FAS TE block	NR3A LBD binder	ADAM10 inh	ADAM17 inh
O=C(NCCc1nc2ccccc2[nH]1)/C(=C/c1ccc(F)cc1)NC(=O)c1ccco1	-2	-3	0	4	-1
Cc1nn(C)cc1NC(=O)C[C@H]1CC[C@H]2[C@@H](COc3ccc(NC(=O)Nc4ccccc4)cc3C(=O)N2C)O1	-27	·	·	11	-11
COc1ccc(NC(=S)NC(NC(=O)CCl)C(Cl)(Cl)Cl)c([N+](=O)[O-])c1 (configuration not stated)	·	-22	0	·	·
Cc1ccc(NC(=O)Cn2nnc(C(=O)NCc3cccs3)c2N)cc1Cl	-4	-4	16*	-5	-5
CCN(CC)S(=O)(=O)c1ccc(C(=O)Nc2nnc(NC(=S)Nc3ccccc3)s2)cc1	1	3	28*	8	4
Cc1ccc(C(=O)N2CCOCC2)cc1S(=O)(=O)N1CCCC1	-3	-3	11*	-3	-1
Fc1ccc(-c2ccc3c(n2)CCCN3Cc2ccccc2C(F)(F)F)cc1	4	·	·	-34	-7
O=C(CN1C(=O)S/C(=C\c2ccc(O)cc2)C1=O)c1ccccc1	-14	-2	10*	8	4
Cc1ccc(-c2ccc(C3C(C#N)=C(N)Oc4n[nH]c(C)c43)o2)cc1 (configuration not stated)	-10	3	-3	-12	-4
COc1ccc(N(C(=O)c2ccco2)C(C(=O)NC2CCCC2)c2ccc(N(C)C)cc2)cc1 (configuration not stated)	3	34	10*	-5	-4
O=C(NCCCN1CCN(c2ccc(F)cc2)CC1)NCc1ccccc1	8	·	·	3	4
COc1cccc(C(=O)NC(=S)Nc2ccccc2N2CCCC2)c1	9	13	-1	-3	2
O=c1c(-c2c(O)cc(O)c3c(=O)cc(-c4ccc(O)cc4)oc23)c(-c2ccc(O)cc2)oc2cc(O)cc(O)c12	-21	12	27*	-8	2
O=C(NC(=S)NCC1CCCO1)c1ccccc1[N+](=O)[O-] (configuration not stated)	5	0	1	4	-1
CCC/C(=N\NC(=O)CNC(=O)/C=C/c1ccco1)c1ccccc1	-3	-3	10*	-2	-3
COC(=O)c1ccc(CSc2nc3ccccc3c(=O)n2CC(C)C)o1	3	17	20*	16	4
CC(=O)OC12CCCN(C1)/C(=C/c1cccnc1)C2 (configuration not stated)	2	·	·	-6	-3
C[C@@H]1[C@@H](O)C[C@@]2(C[C@H](O)c3cc(F)ccc3O2)O[C@H]1c1ccccc1Cl	-21	·	·	7	0
C=CCN(Cc1ccc2c(c1)OCO2)C(C#CC1CC1)C(C)C (configuration not stated)	12	·	·	-4	-4
CCCc1cc(C(=O)Cc2ccc(F)cc2)c(O)cc1O	-40	9	9	17	7
FC(F)Oc1ccc(/C=N/NC(=S)Nc2cc(C(F)(F)F)ccc2Cl)cc1	-3	-10	35*	0	-4
Cc1cccc(N(CC(=O)N/N=C/c2cc([N+](=O)[O-])ccc2Cl)S(C)(=O)=O)c1C	·	51*	0	·	·
O=C(CCc1ccccc1)NC(NC(=S)Nc1ccc(Cl)cc1)C(Cl)(Cl)Cl (configuration not stated)	-7	7	27*	10	0
O=C(Nn1c(O)c(C=C2N=c3ccccc3=N2)sc1=S)c1ccccc1Cl	-11	-6	23*	-19	-4
CC(=O)C1=C(O)C(=O)N(c2ccc(Br)cc2)C1c1cccc([N+](=O)[O-])c1 (configuration not stated)	-8	-2	3	4	1
CCCOc1ccc(C(=O)Nn2c(C)nc3ccccc3c2=O)cc1	0	-2	11*	5	1
COc1ccccc1NC(=O)Nc1nc(CC(=O)Nc2ccc(N(C)C)cc2)cs1	-14	6	24*	11	6
CCOc1ccc(OCCSc2nc3ccccc3o2)cc1	6	23	21*	-3	-2
O=C(CCCn1c(=S)[nH]c2cc3c(cc2c1=O)OCO3)N1CCN(c2ccc(Cl)cc2)CC1	4	32	3	-8	-3
Cc1ccc(-c2cc(C(=O)NN=Cc3ccc(F)cc3)[nH]n2)cc1C	9	·	·	-2	0

Screens (PubChem BioAssay)
